Reference: the supplement of paper PMC10849652
Targets with a hit are over-represented here; the source holds about 8,800 in all. About 0.5% of all pairs of compound and target were hits.

Legend:
Test in all cases: log2 fold change, soluble protein after heating vs DMSO (PISA); higher = thermal stabilisation; K562 lysate, 10 uM; active = over 0.2 and 3.5 SD of the protein, either way, in both replicates (recomputed)
[1] = compound: NCC(=O)Nc1ccc(-n2nc(C(F)(F)F)cc2-c2ccc3c(ccc4ccccc43)c2)cc1
Procedure, shortened: (§1)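 Log-two fold change in thermal stability relative to solvent controls is reported from duplicates. For each sample, crude K562 extract from dounce-homogenised pellets in PBS pH 7.4 with 1 mM MgCl2, at 1 mg/mL protein, was treated with 10 μM compound for 30 min. Aliquots heated for 3 min across 48°C-58°C were pooled, brought to 0.5% NP-40 at 4°C and cleared at 21,000xg for 90 min. The supernatant was quantified by TMTpro 16plex LC-MS/MS with channel sums equalised.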

[2] = compound: O=C(CCCCCCC(=O)Nc1ccccc1)NO [vorinostat]
Procedure, shortened: as §1

[3] = compound: O=C(O)c1ccc2c(c1)nc(Nc1cccc(Cl)c1)c1ccncc12 [silmitasertib]
Procedure, shortened: as §1

[4] = compound: O=C1NC(=O)C(c2cnc3ccccn23)=C1c1cn2c3c(cc(F)cc13)CN(C(=O)N1CCCCC1)CC2
Procedure, shortened: as §1

[5] = compound: c1cn2cc(-c3ccc4cn[nH]c4c3)nc(Nc3ccc(N4CCOCC4)cc3)c2n1 [entospletinib]
Procedure, shortened: as §1

Sequence of UniProt O95870 (O95870 whole entry, looked up): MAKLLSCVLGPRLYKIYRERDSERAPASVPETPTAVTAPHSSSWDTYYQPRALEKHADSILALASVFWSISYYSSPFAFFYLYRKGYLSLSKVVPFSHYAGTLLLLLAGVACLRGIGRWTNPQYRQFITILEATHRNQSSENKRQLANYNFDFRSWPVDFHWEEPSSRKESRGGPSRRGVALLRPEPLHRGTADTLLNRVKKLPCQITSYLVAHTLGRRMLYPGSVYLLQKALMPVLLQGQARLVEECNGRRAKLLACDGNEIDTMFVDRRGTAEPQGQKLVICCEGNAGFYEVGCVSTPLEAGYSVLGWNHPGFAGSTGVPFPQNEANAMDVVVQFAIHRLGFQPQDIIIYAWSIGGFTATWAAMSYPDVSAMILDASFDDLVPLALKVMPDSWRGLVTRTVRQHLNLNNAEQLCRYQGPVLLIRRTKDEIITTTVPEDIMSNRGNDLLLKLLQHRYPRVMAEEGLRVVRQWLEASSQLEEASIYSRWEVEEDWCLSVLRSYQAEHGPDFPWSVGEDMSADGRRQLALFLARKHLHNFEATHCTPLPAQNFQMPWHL
Sequence of UniProt P53396 (P53396 whole entry, looked up): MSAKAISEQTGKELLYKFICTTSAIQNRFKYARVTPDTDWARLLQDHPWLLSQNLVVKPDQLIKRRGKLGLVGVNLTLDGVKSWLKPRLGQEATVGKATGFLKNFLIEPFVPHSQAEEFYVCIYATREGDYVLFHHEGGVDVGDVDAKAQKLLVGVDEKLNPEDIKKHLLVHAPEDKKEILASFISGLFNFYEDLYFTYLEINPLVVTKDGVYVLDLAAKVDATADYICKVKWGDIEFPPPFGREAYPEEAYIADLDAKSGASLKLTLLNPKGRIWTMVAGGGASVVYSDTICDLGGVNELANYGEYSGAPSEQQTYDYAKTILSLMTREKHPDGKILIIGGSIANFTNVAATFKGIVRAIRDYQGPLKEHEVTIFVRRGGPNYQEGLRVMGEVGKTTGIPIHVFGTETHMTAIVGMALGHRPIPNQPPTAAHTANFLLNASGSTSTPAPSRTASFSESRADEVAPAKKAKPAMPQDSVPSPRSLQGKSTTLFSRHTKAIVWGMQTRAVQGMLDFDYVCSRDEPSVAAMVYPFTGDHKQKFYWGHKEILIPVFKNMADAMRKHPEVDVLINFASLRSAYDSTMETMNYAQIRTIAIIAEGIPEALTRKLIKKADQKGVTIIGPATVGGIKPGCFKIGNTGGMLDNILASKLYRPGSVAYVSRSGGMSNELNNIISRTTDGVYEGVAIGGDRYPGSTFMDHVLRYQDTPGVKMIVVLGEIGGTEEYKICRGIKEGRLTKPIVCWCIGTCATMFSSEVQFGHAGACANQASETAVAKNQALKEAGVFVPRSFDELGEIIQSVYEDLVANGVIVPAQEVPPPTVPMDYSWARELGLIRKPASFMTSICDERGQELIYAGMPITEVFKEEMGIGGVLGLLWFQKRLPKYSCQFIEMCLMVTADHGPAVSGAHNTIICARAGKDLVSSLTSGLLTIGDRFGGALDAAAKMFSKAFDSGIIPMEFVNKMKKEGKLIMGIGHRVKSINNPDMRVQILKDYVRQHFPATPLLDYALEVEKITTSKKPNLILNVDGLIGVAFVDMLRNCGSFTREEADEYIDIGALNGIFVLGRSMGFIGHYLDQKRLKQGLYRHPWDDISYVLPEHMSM
Sequence of UniProt P55265 (P55265 whole entry, looked up): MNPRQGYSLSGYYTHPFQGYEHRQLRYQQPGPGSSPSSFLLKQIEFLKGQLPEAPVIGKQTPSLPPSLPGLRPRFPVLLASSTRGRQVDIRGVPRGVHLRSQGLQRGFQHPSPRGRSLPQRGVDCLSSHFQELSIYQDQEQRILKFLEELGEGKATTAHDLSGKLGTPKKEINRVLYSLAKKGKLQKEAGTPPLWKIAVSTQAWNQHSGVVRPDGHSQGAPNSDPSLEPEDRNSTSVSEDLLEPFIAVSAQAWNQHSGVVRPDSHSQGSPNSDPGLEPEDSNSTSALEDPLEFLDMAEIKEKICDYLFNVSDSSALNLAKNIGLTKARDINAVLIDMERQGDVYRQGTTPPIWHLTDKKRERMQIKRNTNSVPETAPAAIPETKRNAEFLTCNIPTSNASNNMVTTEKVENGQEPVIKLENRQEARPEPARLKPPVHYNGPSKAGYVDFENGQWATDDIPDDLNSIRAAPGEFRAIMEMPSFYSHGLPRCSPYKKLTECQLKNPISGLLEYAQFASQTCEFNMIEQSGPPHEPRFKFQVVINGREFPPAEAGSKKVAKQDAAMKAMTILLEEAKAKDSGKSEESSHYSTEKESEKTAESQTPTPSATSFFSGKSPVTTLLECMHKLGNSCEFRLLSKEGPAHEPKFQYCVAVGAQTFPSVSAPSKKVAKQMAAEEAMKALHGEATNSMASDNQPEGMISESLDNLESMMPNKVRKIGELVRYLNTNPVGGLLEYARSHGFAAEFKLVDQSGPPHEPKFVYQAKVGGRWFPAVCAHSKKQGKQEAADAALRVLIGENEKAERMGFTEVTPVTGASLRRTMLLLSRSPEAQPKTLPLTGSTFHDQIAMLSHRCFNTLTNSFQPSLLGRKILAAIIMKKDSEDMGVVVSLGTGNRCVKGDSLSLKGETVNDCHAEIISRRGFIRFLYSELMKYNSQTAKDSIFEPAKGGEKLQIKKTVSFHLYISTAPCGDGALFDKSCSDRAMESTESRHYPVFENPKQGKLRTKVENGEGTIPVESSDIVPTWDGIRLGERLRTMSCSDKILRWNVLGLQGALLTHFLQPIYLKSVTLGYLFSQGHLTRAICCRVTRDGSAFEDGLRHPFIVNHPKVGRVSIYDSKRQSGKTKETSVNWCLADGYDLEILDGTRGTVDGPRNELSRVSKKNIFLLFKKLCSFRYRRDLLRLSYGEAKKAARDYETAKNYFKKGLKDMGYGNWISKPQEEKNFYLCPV
Sequence of UniProt Q6P1M9 (Q6P1M9 whole entry, looked up): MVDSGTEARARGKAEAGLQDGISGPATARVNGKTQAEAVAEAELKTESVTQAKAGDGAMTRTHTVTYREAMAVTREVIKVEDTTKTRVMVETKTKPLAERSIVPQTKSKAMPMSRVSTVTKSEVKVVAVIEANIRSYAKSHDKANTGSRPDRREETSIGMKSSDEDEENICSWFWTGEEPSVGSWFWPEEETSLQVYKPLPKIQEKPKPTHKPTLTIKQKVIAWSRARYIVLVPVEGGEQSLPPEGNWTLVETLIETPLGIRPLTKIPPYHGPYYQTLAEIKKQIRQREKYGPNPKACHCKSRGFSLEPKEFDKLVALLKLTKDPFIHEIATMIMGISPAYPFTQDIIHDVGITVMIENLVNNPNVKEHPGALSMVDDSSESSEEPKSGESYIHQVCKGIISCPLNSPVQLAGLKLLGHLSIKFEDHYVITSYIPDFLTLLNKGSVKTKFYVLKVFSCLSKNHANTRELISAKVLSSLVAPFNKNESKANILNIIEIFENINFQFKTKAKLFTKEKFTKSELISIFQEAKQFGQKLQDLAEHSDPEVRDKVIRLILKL
Sequence of UniProt Q9BQI0 (Q9BQI0 whole entry, looked up): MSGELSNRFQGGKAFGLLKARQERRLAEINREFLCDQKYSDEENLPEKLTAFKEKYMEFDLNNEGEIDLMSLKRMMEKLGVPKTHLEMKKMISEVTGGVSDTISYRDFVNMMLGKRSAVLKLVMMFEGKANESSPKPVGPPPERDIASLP
Sequence of UniProt Q9BXX3 (Q9BXX3 whole entry, looked up): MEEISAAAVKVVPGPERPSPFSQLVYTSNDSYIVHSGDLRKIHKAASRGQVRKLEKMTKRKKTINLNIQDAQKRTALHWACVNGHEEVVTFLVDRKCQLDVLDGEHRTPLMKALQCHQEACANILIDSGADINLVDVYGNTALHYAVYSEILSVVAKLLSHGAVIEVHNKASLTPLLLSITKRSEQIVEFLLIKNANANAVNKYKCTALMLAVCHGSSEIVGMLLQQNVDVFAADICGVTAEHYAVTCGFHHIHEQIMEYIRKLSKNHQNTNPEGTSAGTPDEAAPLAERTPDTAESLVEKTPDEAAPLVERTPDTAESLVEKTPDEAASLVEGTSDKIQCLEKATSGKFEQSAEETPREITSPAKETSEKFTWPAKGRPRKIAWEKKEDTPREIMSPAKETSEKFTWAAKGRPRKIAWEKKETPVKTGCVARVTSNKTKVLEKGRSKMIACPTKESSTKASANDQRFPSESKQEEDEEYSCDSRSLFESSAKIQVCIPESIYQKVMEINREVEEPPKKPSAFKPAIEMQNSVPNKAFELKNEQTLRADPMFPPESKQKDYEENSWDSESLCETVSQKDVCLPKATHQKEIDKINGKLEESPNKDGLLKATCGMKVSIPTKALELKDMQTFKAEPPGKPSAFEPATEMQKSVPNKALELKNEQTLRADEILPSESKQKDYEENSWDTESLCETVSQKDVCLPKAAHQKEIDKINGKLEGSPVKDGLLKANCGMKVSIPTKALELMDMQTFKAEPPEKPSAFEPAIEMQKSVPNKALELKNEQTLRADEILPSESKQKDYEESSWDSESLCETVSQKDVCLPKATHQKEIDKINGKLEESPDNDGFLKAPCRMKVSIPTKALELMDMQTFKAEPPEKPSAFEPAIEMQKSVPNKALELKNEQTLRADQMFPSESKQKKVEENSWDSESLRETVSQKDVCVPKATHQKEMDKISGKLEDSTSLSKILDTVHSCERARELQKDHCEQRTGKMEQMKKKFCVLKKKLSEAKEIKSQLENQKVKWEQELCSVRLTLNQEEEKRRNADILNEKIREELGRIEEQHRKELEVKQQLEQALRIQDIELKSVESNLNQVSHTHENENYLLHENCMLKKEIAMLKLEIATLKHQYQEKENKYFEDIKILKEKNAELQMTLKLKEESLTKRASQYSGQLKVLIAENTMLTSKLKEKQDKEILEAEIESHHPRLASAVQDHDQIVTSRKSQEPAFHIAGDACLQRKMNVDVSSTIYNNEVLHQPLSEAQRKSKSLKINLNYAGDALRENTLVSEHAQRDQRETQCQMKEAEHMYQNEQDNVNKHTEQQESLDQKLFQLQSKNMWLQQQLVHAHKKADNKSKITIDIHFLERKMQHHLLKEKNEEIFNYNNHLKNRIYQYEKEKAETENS

Row | Target | log2 fold change [1] | log2 fold change [2] | log2 fold change [3] | log2 fold change [4] | log2 fold change [5]
1 | ABHD16A (UniProt O95870) | 0.007 (inactive) | 0.906 (active) | -0.1 (inactive) | -0.056 (inactive) | -0.01 (inactive)
2 | AIMP2 isoform 2 (UniProt Q13155) | – | – | – | -0.07 (inactive) | –
3 | ARMCX5 (UniProt Q6P1M9) | -0.233 (inactive) | 0.102 (inactive) | 0.013 (inactive) | – | 0.088 (inactive)
4 | ALDH18A1 isoform 2 (UniProt P54886) | 0.097 (inactive) | – | – | 0.204 (inactive) | –
5 | AIF1L (UniProt Q9BQI0) | – | -0.048 (inactive) | 0.083 (inactive) | 0.022 (inactive) | 0.116 (inactive)
6 | ADAR isoform 4 (UniProt P55265) | -0.029 (inactive) | -0.35 (active) | 0.019 (inactive) | -0.031 (inactive) | 0.022 (inactive)
7 | ANKRD30A (UniProt Q9BXX3) | – | – | – | -0.011 (inactive) | -0.135 (inactive)
8 | ANXA2 (UniProt H0YL33) | – | -0.153 (inactive) | 0.16 (inactive) | 0.042 (inactive) | –
9 | ACLY isoform 2 (UniProt P53396) | 0.091 (inactive) | – | – | -0.061 (inactive) | -0.047 (inactive)
